# In the supplement of paper PMC6555819:
# Columns and labels:
# Test in all cases: PBM binding z-score (relative to random genomic background probes); higher = stronger binding; sequences stand for … in GC…GCGATTGACAGCGTAGAATGAAGG
# [1] = test system: RARb homodimer (NR concentration 270 nM)
# How it was run: (§1)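 Binding z-scores take random background probes as their reference. They come from custom Agilent 4×180K protein-binding microarrays incubated 1 h with ligand-free nuclear receptor dimers, with antibodies against each partner (one per run) detecting binding. Scanned fluorescence was regression-normalized.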
# [2] = test system: RARg:RXRa (NR concentration 270 nM, RXRa partner concentration 90 nM)
# How it was run: as §1
# [3] = test system: RARg homodimer (NR concentration 270 nM)
# How it was run: as §1
# [4] = test system: RXRa DBDmut IVT, anti-RXR (DBD mutation: RXRa K156A/R161A, NR concentration 90 nM)
# How it was run: as §1
# [5] = test system: RXRa homodimer (NR concentration 180 nM)
# How it was run: as §1
# [6] = test system: THRa:RXRa (NR concentration 90 nM, RXRa partner concentration 90 nM)
# How it was run: as §1
# [7] = test system: THRa homodimer (NR concentration 90 nM)
# How it was run: as §1
# [8] = test system: VDR homodimer (NR concentration 270 nM)
# How it was run: as §1
Sequence,PBM binding z-score [1],PBM binding z-score [2],PBM binding z-score [3],PBM binding z-score [4],PBM binding z-score [5],PBM binding z-score [6],PBM binding z-score [7],PBM binding z-score [8]
TAGCCTAGGTCAGATCGGGCCACTATACGCTATA,2.48,2.78,3.37,-0.221,1.48,4.72,0.493,0.0583
TCGAGGAGGTTACCAATGGGGCATTCAGCTTTCT,1.69,2.85,1.13,0.716,1.83,1.06,-0.297,0.112
TCTTGTAGATCAAAGGTTAATAAAGCCGAAGCCT,1.25,1.51,0.841,1.09,2.55,1.32,-0.223,0.243
CGAACTAGGTCATTGACAGGACAGTGTATAGTAA,2.93,4.51,4.13,2.69,2.38,3.02,0.913,1.47
ATCTCTCGGTAAAGTTCAGTGAAAGATCGATAGA,2.62,2.19,2.56,1.17,1.06,0.717,0.426,2.27
CTCGAAAGGCCGGTTGAGGTGAGTATACGGATAA,0.451,0.273,0.383,-0.239,-0.037,3.54,0.438,-0.821
TTACCAGGGTGAAAGGTCGTTGATGCACGCCTTG,2.58,3.82,1.48,0.566,6.13,2.9,0.639,1.87
AGAAAGAGGTTAAGATCAGGGAAACAGAATACAT,1.42,2.54,1.86,0.244,2.82,2.02,0.45,0.57
GCTAGTTGGTCCGTAAAAGGTCACACACCGGTCG,5,5.04,4.7,0.491,5.6,3.5,1.82,1.94
CCTACTGGGCCATCTGGTCATTGATATCAACGTT,0.54,0.0182,0.419,-0.267,-0.224,-0.171,0.0962,-0.0886
CAAACTAGGTCAAAGGTCAAAGTGGAGCCAACCA,4.96,8.91,7.43,3.12,10.1,4.71,1.88,3.27
CCTACTGGGCCAAAGTTCATTGATTCCAATGCTC,3.34,3.23,2.56,2.37,2.73,1.44,0.0374,3.96
TCTAGCAGTCCAGAGGGTCACTCAAGAGGTACGG,2.78,2.4,1.91,0.0371,2.54,1.79,0.000359,0.904
GATACAGGGTCAAGGCCAGAGGACGCGTATTGAT,3.63,5.29,4.94,2.07,5.78,3.64,1.43,2.28
CGTCAAAGTTCATCTAAGGTAACGTAAAGCACGC,4.35,5.77,6.43,5.14,4.66,5.26,2.52,5.45
ACTCGGAGGACAAAGGTCAGACCTACGCCAGTGA,4.02,6.08,5.29,1.23,5.81,3.5,0.604,1.81
ACTTACGGGTCAACGAGGTTTTAGCACGCGTATA,3.37,5.26,4.9,2.16,5.5,3.46,0.678,1.84
TCAGATAGGTAATACAGGTGAAAGTCGGCATCTA,0.54,0.562,0.364,1.27,1.03,0.795,0.181,0.187
TTACCAAGGTGAAAGGTCGATGATGCACGCCTTG,2.3,3.83,2.15,-0.254,4.5,3.04,0.568,0.119

Sequence,PBM binding z-score [1],PBM binding z-score [2],PBM binding z-score [3],PBM binding z-score [4],PBM binding z-score [5],PBM binding z-score [6],PBM binding z-score [7],PBM binding z-score [8]
CCAACTGGGGCATAAGGTTACCATAAGCCAGCCC,1.68,1.52,1.12,-0.33,1.24,1.97,1.29,0.0835
CATACAGGGTCAGCTAGGCCAGCGTAGGGACGGC,3.43,4.42,4.81,1.4,4.2,3.3,0.936,0.947
AGTATGAGGTTAAGATCAGGGAAACAGAATACAT,1.09,2.13,1.66,0.674,2.42,2.63,0.96,0.755
CCTAGCAGGCCAATCTGGGTCAATCAAGGCTTGA,1.85,0.779,1.13,0.108,0.518,3.67,-0.0726,-0.0739
GCTGCTAGGTCAGGTTGGTCAGCTATCGGGTACG,2.73,2.44,3.56,0.759,0.93,1.84,0.785,0.204
AGAATGAGGTAATTAAGATCAGGGAATTGCGGTC,-0.177,0.105,0.0569,-0.166,0.198,1.34,0.328,-0.255
ACAATGAGGTTATTAAGATCAGGGAATTGCGGTC,1.27,1.45,1.33,2.17,1.83,2.23,1.09,1.61
TGAATGCGGTTAAAGATCAGGGAACGTGGCGTCG,-0.707,-0.0436,-0.136,-0.853,0.338,-0.164,-0.454,-0.55
CCTACTGGACCAAAGGTCATTGATTCCAATGCTC,4.9,5.27,4.97,1.85,6.4,3.46,1.67,3.18
CCTAGTTGGTGAAGGTCACACACGCTATAGGTAC,4.26,4.01,4.06,1.36,3.65,2.89,1.2,2.3
CCTTACGGGTCACGAGGTTATAGAACGACGAGCG,4.13,6.4,5.59,1.18,7.41,3.8,1.14,2.22
CGTCCAAGGTCAGAGAGCTCAGTGAATGCCGAGT,3.53,4.54,5.24,2.67,3.25,3.14,1.42,1.5
TCTTGTAGATCAAGCAGGTTAAAAAAGCCTGAGT,0.112,0.141,-0.124,0.493,0.566,0.589,-0.577,0.272
CCTACTGGCCCAAAGGTCATTGATTCCAATGCTC,4.89,4.89,4.36,1.06,5.05,3.3,0.916,2.14
CGTCCAAGGTTAATGCTAGGTCAGTGAAAGCATT,3.14,4.63,2.64,1.27,1.78,3.44,1.31,0.435
TAGCCTAGGTCATTCACGGGCCAGTATAGAAAGC,2.73,4.9,4.23,1.96,2.7,2.91,0.437,1.43
CGTCCAAGGTCAGAGACGTCAGTGAATGCCGAGT,3.39,4.24,4.6,2.62,3.33,3.24,1.49,1.24
TGAATGAGCTTATAAGATCAGGGAACGTTGCAAA,-1.21,-0.305,-0.288,-1.2,-0.211,-0.371,-1.18,-0.577
GGAACGAGGGCATTCGAGTTAATAGCATGGCGAT,0.504,1.33,1.59,2.83,1.09,3.22,-0.196,2.58

Sequence,PBM binding z-score [1],PBM binding z-score [2],PBM binding z-score [3],PBM binding z-score [4],PBM binding z-score [5],PBM binding z-score [6],PBM binding z-score [7],PBM binding z-score [8]
TCTATCAGTTGAAGGGCAACCGACGAGTCCGTTT,1.44,0.695,0.748,1.11,0.849,0.16,0.0373,1.44
ACAGCCAGGTGATGAAGGTAACTCAGGCTATCAT,-0.0957,-0.0664,0.0616,-0.658,0.21,1.1,0.166,-0.584
TAGCCTAGGTCTTTGGGCCAGTATAGTACGCATC,-0.337,-0.253,-0.164,-0.783,-0.392,-0.218,-0.674,-0.826
CCTTACGGGTCACTCCAGGTTTTAGCATCGGAGT,2.77,4.49,4.02,1.79,4.23,4.31,0.0902,1.74
CCGACTGGGGCACAAGGTTACCATAAGCCAGCCC,1.59,1.46,1.12,-0.589,0.82,1.37,0.35,-0.201
CCTATTAGTTGACCATAAGGGCAACGGAAGCTCG,1.92,1.29,0.865,0.278,0.632,1.84,1.47,0.902
CGAACTAGGTCAGAACAGGACAGTAAAGGATGAT,2,2.48,3.35,0.613,1.27,3.43,0.235,0.325
TGTATTAGTTGAAGGGCAACCGACGAGTCCGTTT,1.63,0.727,1.06,0.401,0.406,0.237,0.213,1.55
AGAATGAGGTTACCCAAGATCAGGGAAACGCTTG,0.82,1.93,1.6,1.06,2.36,3.28,0.843,0.242
ACTAGCAGGCCCAGGGTCACTCAAGATTAGTCCG,2.58,2.39,2.01,-0.284,2.78,2.73,1.17,1.14
GGAACGAGGGCAAAGTTGATACCATCTGTCGACG,1.63,2.14,2.02,2.79,2.18,1.47,0.0828,2.09
CCTACTGGGCCAAGGACATTGATCAGTCAAAGCA,0.324,0.0324,0.267,-0.538,-0.348,1.29,0.695,0.333
CAAACTAGATCAAGGTCAAAGTCGGTTTGTGCCA,3.72,3.89,3.29,2.46,4.18,3.88,2.96,3.73
CAATCTAGGTCAAGAGGTCAAAGTCCGCTTCCCG,5.66,8.19,7.48,2.79,8.19,4.5,2.95,5.19
TCTATTAGTTGATTAGGGCAACCAAAACAGCGGA,0.623,0.694,0.677,0.92,0.57,0.825,0.291,0.358
CCTACTGGGCCAAGGGTCATTGATTCCAATGCTC,3.11,3.67,3.31,-0.197,3.75,2.11,0.000297,1.68
CGTCCAAGGTCATCGGAGGTCAGTGAAGACAGAT,5.43,7.31,7.72,4.24,6.83,5.45,3.48,5.07
CGTATTAGTTGACCATAAGGGCAACCGAAGCTCG,2.04,1.2,0.883,0.244,0.743,1.83,1.15,0.668
